The record followed here is ChEMBL document CHEMBL1961873, “Compounds: GSK PKIS; Assays: Nanosyn kinase panel” (2012).

By inhibition is commonly meant the change of the read-out against control, counted positive when it falls.

“And” between values parts separate entries of the source, which are not always exact repeats. Identical values can stand only once.

Chain of Serine/threonine-protein kinase pim-1 (Homo sapiens) (P11309 whole entry, looked up): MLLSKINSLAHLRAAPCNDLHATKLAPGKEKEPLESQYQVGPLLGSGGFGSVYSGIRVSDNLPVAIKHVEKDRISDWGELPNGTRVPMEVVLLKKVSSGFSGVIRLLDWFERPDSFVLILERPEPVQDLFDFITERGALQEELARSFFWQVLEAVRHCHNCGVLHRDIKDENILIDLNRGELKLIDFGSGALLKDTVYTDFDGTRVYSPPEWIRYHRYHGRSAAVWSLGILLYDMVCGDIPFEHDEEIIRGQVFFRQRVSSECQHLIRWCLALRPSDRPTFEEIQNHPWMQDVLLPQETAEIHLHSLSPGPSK

One experiment has as its target Serine/threonine-protein kinase pim-1 (Homo sapiens) (UniProt P11309). As to conditions: at 1 µM.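 Note: reported figures are mean percent inhibition of PIM1 kinase activity.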
For `FC(F)(F)CNc1nccc(-c2cnn3ncccc23)n1`, the inhibition is 3.03%.

As for `CCOc1ccc2c(-c3ccnc(Nc4cc(OC)cc(C(F)(F)F)c4)n3)cnn2n1`, the inhibition was -0.17%.

Regarding `CCS(=O)(=O)c1ccc(OC)c(Nc2ncc(-c3cccc(C(C)=O)c3)o2)c1`, the inhibition was 1.66%.

On to `CS(=O)(=O)CCNCc1ccoc1-c1ccc2ncnc(Nc3ccc(OCc4ccccc4)cc3)c2c1`, for which the inhibition is -0.94%.

`NS(=O)(=O)c1cccc(N/C=C2\C(=O)Nc3ccccc32)c1`: the inhibition was determined as 0.73%.

`CCn1c(-c2nonc2N)nc2cncc(C(=O)NCCNC)c21`: the inhibition turned out to be 87%.

On to `CS(=O)(=O)CCNCc1ccc(-c2ccc3ncnc(Nc4ccc(OCc5cccc(C(F)(F)F)c5)cc4)c3c2)o1`, for which the inhibition is 3.18%.

Consider `COc1cc(N2CCN(C(C)C)CC2)ccc1Nc1nc(Nc2cccc(F)c2C(=O)O)c2cc[nH]c2n1`, for which the inhibition worked out at 1.42%.

With `O=C(O[C@H]1CN[C@H](C#Cc2cc3ncnc(Nc4ccc5c(cnn5Cc5ccccc5)c4)c3s2)C1)N1CCOCC1`, the inhibition was -0.83%.

On to `CS(=O)(=O)Nc1ccc(-c2cc(-c3ccccc3)cc(C(N)=O)c2N)cc1`, for which the inhibition was determined as 1.67%.

With `CCS(=O)(=O)c1ccc(OC)c(Nc2ncc(-c3cccc(F)c3)o2)c1`, the inhibition came to 4.66%.

In the case of `O=C1Nc2ccccc2/C1=C1\CCc2cc(O)ccc21`, the inhibition turned out to be 10.2%.

As for `Cc1ccc(-c2cc3c(NC(=O)C4CC4)ncnc3o2)cc1`, the inhibition was 1.91%.

As to `CS(=O)(=O)Nc1ccc(-c2ccc3c(NC(=O)C4CC4)n[nH]c3c2)cc1`, the inhibition came out at 2%.

On to `Cn1c(-c2nonc2N)nc2cnccc21`, for which the inhibition was 16.4%.

For `COc1cccc(-n2ncc3c(N/N=C/c4ccc(C(=O)NCCN(C)C)cc4)ncnc32)c1`, the inhibition amounted to 8.23%.

Turning to `O=C(Nc1n[nH]c2nnc(-c3cccnc3)cc12)C1CC1`, the inhibition was 74.5%.

`COC(=O)Nc1nc2ccc(Oc3ccc(NC(=O)Nc4cc(C(F)(F)F)ccc4F)cc3)cc2s1`: the inhibition was determined as 1.19%.

As to `NC(=O)c1ccc2c(-c3ccnc(NCCCO)n3)c(-c3ccc(F)cc3)nn2c1`, the inhibition worked out at 0.82%.

Take `NS(=O)(=O)c1ccc(N/N=C2\C(=O)Nc3ccc(C(=O)NCc4ccncc4)cc32)cc1`: the inhibition came out at 7.29%.

On to `CNC(=O)c1ncccc1Nc1nc(Nc2cc3c(cc2OC)CCCN3C(=O)CN(C)C)nc2[nH]ccc12`, for which the inhibition was determined as 65.9%.

Turning to `COc1ccccc1-c1cc(/C=C2\C(=O)Nc3ncc(Br)cc32)cc(Br)c1O`, the inhibition was found to be 3.18%.

Take `CN(C)CCNC(=O)Nc1ccc(N(C)c2ccnc(Nc3ccc(CS(C)(=O)=O)cc3)n2)cc1`: the inhibition worked out at 1.39%.

As to `CS(=O)(=O)CCNCc1ccc(-c2ccc3ncnc(Nc4ccc(OCc5ccccc5)cc4)c3c2)o1`, the inhibition is 1.03%.

Regarding `COC(=O)Nc1nc2cc(Oc3ccc(NC(=O)Nc4ccccc4)cc3)ccc2[nH]1`, the inhibition was found to be 0.02%.

As for `O=C(O[C@H]1CN[C@H](C#Cc2cc3ncnc(Nc4ccc(OCc5cccc(F)c5)c(Cl)c4)c3s2)C1)N1CCOCC1`, the inhibition was 0.58%.

For the compound `CCCNc1cccc(-n2ncc3c(N/N=C/c4ccncc4)ncnc32)c1`, the inhibition was found to be 1.01%.

`CC1=C(C(=O)Nc2ccc3[nH]nc(C)c3c2)C(c2ccc(C(F)(F)F)cc2)CC(=O)N1` (configuration not stated): the inhibition was 0%.

`CN1CCC(C(=O)Nc2n[nH]c3nc(-c4ccc(O)cc4)c(Br)cc23)CC1`: the inhibition is 34.8% and 33.4%.

In the case of `Cc1cc(O)cc(C)c1/C=C/c1cncc(C(=O)OC(C)(C)C)c1`, the inhibition turned out to be 0.23%.

On to `CN1CCN(Cc2ccc(-c3cc4ncnc(Nc5ccc(OCc6cccc(F)c6)c(Cl)c5)c4s3)o2)CC1`, for which the inhibition was 1.02% and 0.98%.

Another experiment deals with Serine/threonine-protein kinase pim-2 (Homo sapiens) (UniProt Q9P1W9). The conditions noted are these: at 0.1 µM.
Chain of Serine/threonine-protein kinase pim-2 (Homo sapiens) (Q9P1W9 whole entry, looked up): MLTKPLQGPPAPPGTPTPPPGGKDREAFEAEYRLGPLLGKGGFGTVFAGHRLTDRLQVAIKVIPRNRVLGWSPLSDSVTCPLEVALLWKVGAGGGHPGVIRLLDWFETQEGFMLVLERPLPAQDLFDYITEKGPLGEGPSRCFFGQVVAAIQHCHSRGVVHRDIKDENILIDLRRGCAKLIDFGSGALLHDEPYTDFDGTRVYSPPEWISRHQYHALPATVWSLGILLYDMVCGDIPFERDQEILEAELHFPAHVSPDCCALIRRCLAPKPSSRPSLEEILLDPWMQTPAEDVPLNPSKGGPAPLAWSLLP
Take `FC(F)(F)CNc1nccc(-c2cnn3ncccc23)n1`: the inhibition is -0.09%.

Consider `CCOc1ccc2c(-c3ccnc(Nc4cc(OC)cc(C(F)(F)F)c4)n3)cnn2n1`, for which the inhibition is -0.46%.

With `CCS(=O)(=O)c1ccc(OC)c(Nc2ncc(-c3cccc(C(C)=O)c3)o2)c1`, the inhibition is -0.72%.

In the case of `CS(=O)(=O)CCNCc1ccoc1-c1ccc2ncnc(Nc3ccc(OCc4ccccc4)cc3)c2c1`, the inhibition was 0.1%.

Turning to `NS(=O)(=O)c1cccc(N/C=C2\C(=O)Nc3ccccc32)c1`, the inhibition is -0.33%.

For `CCn1c(-c2nonc2N)nc2cncc(C(=O)NCCNC)c21`, the inhibition was 1.81%.

For the compound `CS(=O)(=O)CCNCc1ccc(-c2ccc3ncnc(Nc4ccc(OCc5cccc(C(F)(F)F)c5)cc4)c3c2)o1`, the inhibition is -0.68%.

Take `COc1cc(N2CCN(C(C)C)CC2)ccc1Nc1nc(Nc2cccc(F)c2C(=O)O)c2cc[nH]c2n1`: the inhibition worked out at 0.01%.

For the compound `O=C(O[C@H]1CN[C@H](C#Cc2cc3ncnc(Nc4ccc5c(cnn5Cc5ccccc5)c4)c3s2)C1)N1CCOCC1`, the inhibition is -0.43%.

For `CS(=O)(=O)Nc1ccc(-c2cc(-c3ccccc3)cc(C(N)=O)c2N)cc1`, the inhibition is -0.48%.

With `CCS(=O)(=O)c1ccc(OC)c(Nc2ncc(-c3cccc(F)c3)o2)c1`, the inhibition was -0.96%.

Take `O=C1Nc2ccccc2/C1=C1\CCc2cc(O)ccc21`: the inhibition is -0.2%.

On to `Cc1ccc(-c2cc3c(NC(=O)C4CC4)ncnc3o2)cc1`, for which the inhibition is 0.35%.

For the compound `CS(=O)(=O)Nc1ccc(-c2ccc3c(NC(=O)C4CC4)n[nH]c3c2)cc1`, the inhibition amounted to 0.44%.

On to `Cn1c(-c2nonc2N)nc2cnccc21`, for which the inhibition was -0.31%.

In the case of `COc1cccc(-n2ncc3c(N/N=C/c4ccc(C(=O)NCCN(C)C)cc4)ncnc32)c1`, the inhibition came out at 0.17%.

Regarding `O=C(Nc1n[nH]c2nnc(-c3cccnc3)cc12)C1CC1`, the inhibition came out at 4.25%.

Consider `COC(=O)Nc1nc2ccc(Oc3ccc(NC(=O)Nc4cc(C(F)(F)F)ccc4F)cc3)cc2s1`, for which the inhibition is -0.21%.

For `NC(=O)c1ccc2c(-c3ccnc(NCCCO)n3)c(-c3ccc(F)cc3)nn2c1`, the inhibition is -0.18%.

On to `NS(=O)(=O)c1ccc(N/N=C2\C(=O)Nc3ccc(C(=O)NCc4ccncc4)cc32)cc1`, for which the inhibition was found to be 0.12%.

For `CNC(=O)c1ncccc1Nc1nc(Nc2cc3c(cc2OC)CCCN3C(=O)CN(C)C)nc2[nH]ccc12`, the inhibition turned out to be 1.04%.

Turning to `COc1ccccc1-c1cc(/C=C2\C(=O)Nc3ncc(Br)cc32)cc(Br)c1O`, the inhibition is 0.1%.

On to `CN(C)CCNC(=O)Nc1ccc(N(C)c2ccnc(Nc3ccc(CS(C)(=O)=O)cc3)n2)cc1`, for which the inhibition turned out to be 0.27%.

Take `CS(=O)(=O)CCNCc1ccc(-c2ccc3ncnc(Nc4ccc(OCc5ccccc5)cc4)c3c2)o1`: the inhibition was found to be 0.19%.

As to `COC(=O)Nc1nc2cc(Oc3ccc(NC(=O)Nc4ccccc4)cc3)ccc2[nH]1`, the inhibition turned out to be 0.15%.

With `O=C(O[C@H]1CN[C@H](C#Cc2cc3ncnc(Nc4ccc(OCc5cccc(F)c5)c(Cl)c4)c3s2)C1)N1CCOCC1`, the inhibition is -0.36%.

With `CCCNc1cccc(-n2ncc3c(N/N=C/c4ccncc4)ncnc32)c1`, the inhibition was 1.23%.

On to `CC1=C(C(=O)Nc2ccc3[nH]nc(C)c3c2)C(c2ccc(C(F)(F)F)cc2)CC(=O)N1` (configuration not stated), for which the inhibition stood at 0%.

In the case of `CN1CCC(C(=O)Nc2n[nH]c3nc(-c4ccc(O)cc4)c(Br)cc23)CC1`, the inhibition is -0.97% and 1.73%.

Turning to `Cc1cc(O)cc(C)c1/C=C/c1cncc(C(=O)OC(C)(C)C)c1`, the inhibition worked out at 0.32%.

In the case of `CN1CCN(Cc2ccc(-c3cc4ncnc(Nc5ccc(OCc6cccc(F)c6)c(Cl)c5)c4s3)o2)CC1`, the inhibition is -0.52% and 0.67%.
